# Data published in PubChem BioAssay.
# The source made the active and inactive calls.
# Assays:
# [1] = compounds binding Alexa647 anti-His antibody – biochemical, small-molecule microarray, 635 nm fluorescence, artefact control for SMM control protein annotation, primary screen (AID 1128); conditions: higher = more signal;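 note: score merges feature fluorescence with signal-to-noise for each printed compound spot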
# [2] = system: Human papillomavirus type 1a E7 protein (residues 1-88); assay: HPV1a E7 small-molecule binders, primary screen, biochemical, small-molecule microarray, residues 1-88, 635 nm (AID 1129); conditions: small-molecule microarray binding, fluorescence 635 nm; higher = more signal
# [3] = molecular target: Focal adhesion kinase 1 (Homo sapiens) (UniProt Q05397); assay: PTK2 protein binding on printed compound slides – biochemical, small-molecule microarray, 635/667 nm fluorescence, BSA, DTT, primary screen (AID 1130); conditions: 635 nm fluorescence, higher = more signal;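 note: composite of spot emission at 667 nm and signal to noise over triplicate slides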
# [4] = system: Fibrinogen (Alexa647-labelled); assay: Alexa647-fibrinogen binding to printed small molecules – biochemical, small-molecule microarray, 635/667 nm fluorescence, artefact control for SMM control-protein annotation, profiling panel (AID 1131); conditions: fibrinogen-A647 binding fluorescence, higher = more signal;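 note: z-score merges 667 nm fluorescence with per-spot signal-to-noise over triplicate slides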
# [5] = molecular target: Follistatin (Homo sapiens) (UniProt P19883); assay: FST protein binding to printed compounds – biochemical, small-molecule microarray, 635/667 nm fluorescence, primary screen (AID 1132); conditions: 635 nm fluorescence, higher = more signal
# [6] = molecular target: Fibroblast growth factor 2 (Homo sapiens) (UniProt P09038); assay: basic fibroblast growth factor binding to printed compounds – biochemical, small-molecule microarray, 635/667 nm fluorescence, primary screen (AID 1133); conditions: FGF2, fluorescence 635/667, higher = more signal
# [7] = JC-1 mitochondrial potential readout, lung cancer cells – cell-based, A549, JC-1 fluorescence, basal, 24 h, 100 nL, profiling panel (AID 1138); conditions: higher = more signal;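 note: A549 lung adenocarcinoma cells under basal conditions with no added stimulus; test concentration not given here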
# [8] = system: Lefty1; assay: Lefty1 protein binding to printed compounds – biochemical, small-molecule microarray, 635/667 nm fluorescence, primary screen (AID 1139); conditions: fluorescence 635/667, higher = more signal
# [9] = system: wheat germ agglutinin (Triticum aestivum), Alexa647-labelled; assay: Alexa647-WGA lectin binding to printed small molecules – biochemical, small-molecule microarray, 635/667 nm fluorescence, artefact control for SMM control-protein annotation, profiling panel (AID 1140); conditions: WGA-A647 binding, 635 nm fluorescence, higher = more signal;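 note: score merges 667 nm feature emission with signal to noise over triplicate slides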
# [10] = molecular target: Luciferin 4-monooxygenase (Photinus pyralis) (UniProt P08659); assay: inhibition of purified Photinus pyralis luciferase – biochemical, luminescence, purified enzyme, 2006 set, primary screen (AID 1141); conditions: purified firefly luciferase, SteadyGlo luminescence, 30 min; higher = more signal, called active from +8 up or from −8 down;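 note: cell-free assay with purified firefly luciferase at 100 ng per well in PBS; test concentration not given here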
# Chain of Luciferin 4-monooxygenase (Photinus pyralis) (P08659 whole entry, looked up): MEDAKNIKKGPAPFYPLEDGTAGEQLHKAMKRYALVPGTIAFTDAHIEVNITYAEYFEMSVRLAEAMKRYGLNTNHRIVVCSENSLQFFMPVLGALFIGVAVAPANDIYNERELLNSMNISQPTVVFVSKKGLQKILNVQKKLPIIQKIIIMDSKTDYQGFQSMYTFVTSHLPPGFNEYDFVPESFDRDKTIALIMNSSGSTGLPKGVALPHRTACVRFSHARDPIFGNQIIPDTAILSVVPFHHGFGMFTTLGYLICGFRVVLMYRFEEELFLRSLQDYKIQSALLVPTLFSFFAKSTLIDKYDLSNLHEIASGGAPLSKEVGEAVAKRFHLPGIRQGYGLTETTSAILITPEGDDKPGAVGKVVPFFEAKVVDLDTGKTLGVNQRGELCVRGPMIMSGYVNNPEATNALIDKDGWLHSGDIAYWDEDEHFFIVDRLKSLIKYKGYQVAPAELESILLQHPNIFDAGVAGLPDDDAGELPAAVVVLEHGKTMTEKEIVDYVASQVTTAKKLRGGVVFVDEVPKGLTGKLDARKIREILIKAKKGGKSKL
# Chain of Focal adhesion kinase 1 (Homo sapiens) (Q05397 whole entry, looked up): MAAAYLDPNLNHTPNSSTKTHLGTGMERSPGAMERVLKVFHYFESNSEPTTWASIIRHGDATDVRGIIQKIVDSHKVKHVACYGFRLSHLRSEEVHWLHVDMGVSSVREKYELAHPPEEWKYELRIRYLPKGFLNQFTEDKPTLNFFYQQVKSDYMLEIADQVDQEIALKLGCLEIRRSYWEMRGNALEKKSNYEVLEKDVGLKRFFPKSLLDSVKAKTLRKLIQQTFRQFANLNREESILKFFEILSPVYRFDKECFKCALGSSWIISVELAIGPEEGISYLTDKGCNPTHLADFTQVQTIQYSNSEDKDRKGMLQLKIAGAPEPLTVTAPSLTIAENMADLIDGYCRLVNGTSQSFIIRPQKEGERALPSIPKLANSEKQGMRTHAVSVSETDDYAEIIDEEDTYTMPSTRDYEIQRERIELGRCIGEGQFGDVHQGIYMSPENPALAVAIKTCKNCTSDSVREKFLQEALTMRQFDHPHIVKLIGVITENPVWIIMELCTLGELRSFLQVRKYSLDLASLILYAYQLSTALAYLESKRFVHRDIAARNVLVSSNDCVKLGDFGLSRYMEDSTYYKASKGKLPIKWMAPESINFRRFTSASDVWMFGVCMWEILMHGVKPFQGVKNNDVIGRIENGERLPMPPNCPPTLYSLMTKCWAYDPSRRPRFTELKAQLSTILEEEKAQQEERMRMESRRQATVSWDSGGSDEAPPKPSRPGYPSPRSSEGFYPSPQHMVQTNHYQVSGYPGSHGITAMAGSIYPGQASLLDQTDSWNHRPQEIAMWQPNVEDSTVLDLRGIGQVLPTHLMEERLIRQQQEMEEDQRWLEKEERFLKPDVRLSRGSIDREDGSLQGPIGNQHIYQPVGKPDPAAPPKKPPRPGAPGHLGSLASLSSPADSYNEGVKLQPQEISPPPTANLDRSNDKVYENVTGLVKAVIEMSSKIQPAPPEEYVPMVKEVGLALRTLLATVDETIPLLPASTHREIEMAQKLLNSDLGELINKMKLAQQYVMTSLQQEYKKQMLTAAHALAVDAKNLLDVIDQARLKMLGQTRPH
# Chain of Fibroblast growth factor 2 (Homo sapiens) (P09038 whole entry, looked up): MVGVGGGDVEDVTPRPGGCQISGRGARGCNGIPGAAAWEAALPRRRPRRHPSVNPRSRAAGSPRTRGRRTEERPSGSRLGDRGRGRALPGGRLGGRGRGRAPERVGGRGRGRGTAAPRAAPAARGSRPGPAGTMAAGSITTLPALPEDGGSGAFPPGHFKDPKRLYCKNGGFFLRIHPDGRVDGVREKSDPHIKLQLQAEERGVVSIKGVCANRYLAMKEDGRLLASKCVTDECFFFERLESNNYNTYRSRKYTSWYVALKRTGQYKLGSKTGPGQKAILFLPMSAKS
# Chain of Follistatin (Homo sapiens) (P19883 whole entry, looked up): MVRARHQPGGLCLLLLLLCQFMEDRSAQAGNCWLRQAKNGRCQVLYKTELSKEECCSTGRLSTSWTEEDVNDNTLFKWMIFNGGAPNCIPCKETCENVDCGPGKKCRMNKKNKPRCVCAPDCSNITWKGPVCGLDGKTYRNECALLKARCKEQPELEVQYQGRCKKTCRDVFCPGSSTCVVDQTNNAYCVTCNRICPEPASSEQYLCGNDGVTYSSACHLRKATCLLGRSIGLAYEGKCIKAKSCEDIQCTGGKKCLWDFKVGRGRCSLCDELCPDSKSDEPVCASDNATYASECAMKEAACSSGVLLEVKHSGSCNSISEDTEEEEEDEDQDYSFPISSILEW
SMILES,composite z-score [1],composite z-score [2],composite z-score [3],composite z-score [4],composite z-score [5],composite z-score [6],z-score [7],composite z-score [8],composite z-score [9],z-score [10]
O=C(CS)NCCCCCNC(=O)[C@@H]1C[C@@H]2C(=O)NCC(=O)N2[C@@H]1c1cccc(OCCO)c1,3.09,-0.0552,1.8,0.0984,1.25,0.817,1.12,0.106,0.502,-2.27 (inactive)
C=C(CCCC)/C(=C/C[C@H](OC(C)=O)c1ccc(OCCO)cc1)c1cnc2ccccc2c1,0.91,0.78,-0.115,0.387,0.735,0.623,0.649,1.15,0.869,-0.126 (inactive)
C=CC[C@@]1(C(=O)N2CCCCC2)N=C(c2ccc(OCCCO)cc2)O[C@@H]1c1ccccc1N=[N+]=[N-],2.24,1.23,0.407,0.957,1.09,0.162,-0.35,0.0928,1.06,-10.4 (active)
COc1cc2c(cc1OC)CN(C(=O)[C@H]1[C@@H]3C(=O)O[C@@H](c4ccccc4)[C@@H](c4ccccc4)N3[C@@H](c3ccccc3OCCO)[C@]13C(=O)Nc1ccc(C#CCCO)cc13)CC2,1.1,1.2,0.612,0.871,1.18,1.65,-0.486,1.13,0.524,-0.255 (inactive)
COc1ccc([C@H]2C[C@H]3C(I)=C[C@@H]2C(=O)[C@]32CO2)cc1,-0.608,-0.658,-0.449,-0.193,0.762,1.14,1.1,0.983,0.24,-0.303 (inactive)
O=C1O[C@H](c2ccccc2)[C@H](c2ccccc2)N2[C@H]1[C@@H](C(=O)NC[C@H](O)c1ccccc1)[C@]1(C(=O)Nc3ccc(C#CC4=CCCCC4)cc31)[C@H]2c1ccccc1OCCO,1.24,1.19,0.661,0.86,1.1,0.198,-1.76,0.632,1.05,-0.758 (inactive)
COCCOC(=O)N1C(=O)[C@@]2(c3ccccc31)[C@H](c1ccc(OCCO)cc1)N1[C@H](c3ccccc3)[C@H](c3ccccc3)OC(=O)[C@H]1[C@@H]2C(=O)N1CCc2cc(OC)c(OC)cc2C1,2.41,1.2,0.85,0.958,1.3,1.38,-0.0272,1.35,1.17,-0.603 (inactive)
O=C1OCC=C[C@H]2OC34C=CCN(Cn5nnc6ccccc65)C(=O)[C@H]3N(CCCCCO)C(=O)[C@@H]4[C@@H]12 (stereo not given in full),0.181,-0.185,-0.34,-0.566,-0.997,-0.846,-1.47,-0.992,1.25,0.365 (inactive)
CCCC[C@H]1C[C@@H]1[C@@H]1N(P(=O)(c2ccccc2)c2ccccc2)C[C@@](O)(c2ccccc2)CC12CC2,0.127,0.973,0.663,0.955,0.208,0.0514,-1.57,-1.06,0.727,2.35 (inactive)
C=CCOC(=O)[C@H]1[C@@H]2C(=O)O[C@@H](c3ccccc3)[C@@H](c3ccccc3)N2[C@@H](c2ccc(OCCOC(=O)[C@@H]3C[C@@H]4C(=O)N5CCC[C@H]5C(=O)N4[C@@H]3c3cccc(OCCO)c3)cc2)[C@]12C(=O)Nc1ccc(I)cc12,1.55,1.2,0.402,0.726,1.45,1.4,-0.838,1.38,0.458,-1.12 (inactive)
CC(C)(C)OC(=O)CC[C@]1(C(N)=O)N=C(c2ccc(OCCCO)cc2)O[C@H]1c1ccccc1,2.07,1.2,0.35,0.407,0.839,0.29,1.04,-0.388,1.48,-0.47 (inactive)
C=C(/C(=C/C[C@H](OC(=O)c1ccncc1)c1ccc(OCCO)cc1)c1cc(C(=O)OC)ccc1OC)C(C)C,0.785,1,0.359,0.821,0.789,0.494,-0.228,0.546,0.681,-0.357 (inactive)
C[N+](C)(C)CCCC[C@@H]1NC(=O)[C@@H]2C[C@H](C(=O)NCCCCCCNC(=O)CS)[C@H](c3ccc(O)cc3)N2C1=O,0.271,-0.982,-0.531,-0.33,0.0054,-0.117,-0.122,-0.237,-0.341,0.182 (inactive)
COCCOC(=O)N1C(=O)[C@@]2(c3cc(C#CC4=CCCCC4)ccc31)[C@H](c1ccc(OCCO)cc1)N1[C@H](c3ccccc3)[C@H](c3ccccc3)OC(=O)[C@H]1[C@@H]2C(=O)N1CCc2cc(OC)c(OC)cc2C1,0.936,1.19,0.647,0.874,0.989,1.32,-0.729,1.11,-0.0709,-2.35 (inactive)
O=C1C2C=CC(C(O)c3cc(C(F)(F)F)cc(C(F)(F)F)c3)N(Nc3ccccc3)C2C(=O)N1c1ccccc1 (stereo not given),0.692,1.27,0.838,0.462,0.0145,-0.601,-0.424,0.192,0.173,-1.47 (inactive)
O=C1O[C@@H](c2ccccc2)[C@@H](c2ccccc2)N2[C@@H](c3ccc(OCCO)cc3)[C@]3(C(=O)Nc4ccc(C#CC5=CCCCC5)cc43)[C@@H](C(=O)N3CCCCCCC3)[C@H]12,1.41,1.23,1.55,0.772,1.39,1.09,-1.02,1.55,1.46,-1.13 (inactive)
CN(C)CCCCCCNC(=O)[C@@H]1C[C@@H]2C(=O)N3CCC[C@H]3C(=O)N2[C@@H]1c1ccc(O)cc1,3.06,1.11,-0.135,0.539,1.47,1.74,0.334,1.72,0.758,-0.934 (inactive)

SMILES,composite z-score [1],composite z-score [2],composite z-score [3],composite z-score [4],composite z-score [5],composite z-score [6],z-score [7],composite z-score [8],composite z-score [9],z-score [10]
COCCCNC(=O)[C@@H]1c2ccccc2C(=O)N(Cc2ccccc2OC)[C@H]1c1ccc(CO)cc1,2.1,0.133,0.503,-0.444,0.832,1.42,-0.374,1.07,0.701,1.43 (inactive)
CC(=O)NCCCC[C@@H]1NC(=O)[C@H]2C[C@@H](C(=O)NCCCCCNC(=O)CS)[C@@H](c3ccc(O)cc3)N2C1=O,2.12,-0.15,0.167,-0.355,0.769,0.424,0.139,-0.272,-0.0796,-2.56 (inactive)
C=C(CCCC)/C(=C/C[C@@H](OC(C)=O)c1ccccc1OCCO)c1cc(C(=O)OC)ccc1OC,-0.9,-0.2,-0.0448,0.259,0.35,0.16,2.6,0.384,0.0424,-2.02 (inactive)
O=C1C2C=CC(C(O)c3ccc4c(c3)OCO4)N(Nc3ccc([N+](=O)[O-])cc3)C2C(=O)N1c1ccccc1 (stereo not given),1.29,0.978,-0.0123,0.293,0.225,-0.0036,-0.35,0.313,0.0897,0.382 (inactive)
C=C(C)[C@@H]1CC=C(C(O)C2C=CC3C(=O)NC(=O)C3N2Nc2ccc(Cl)cc2Cl)CC1 (stereo not given in full),1.83,1.2,1.33,1,1.14,-0.853,-1.25,-0.336,1.34,0.022 (inactive)
[N-]=[N+]=Nc1ccccc1C[C@]1(C(=O)N2CCCCC2)COC(c2ccc(OCCCO)cc2)=N1,1.33,1.15,0.65,1.01,0.601,-0.0446,0.124,0.308,0.523,-6.97 (inactive)
NCCCCCNC(=O)[C@H]1C[C@H]2C(=O)N[C@@H](Cc3ccccc3)C(=O)N2[C@H]1c1cccc(OCCO)c1,0.614,0.624,0.163,0.962,1.07,0.159,1.07,0.0778,0.782,-1.4 (inactive)
CC#CC(=O)Oc1ccc(Br)cc1C=CC(=O)OCC,-0.179,1.06,0.167,-0.382,0.233,-0.0698,-0.817,0.0606,0.665,-0.39 (inactive)
COc1cc2c(cc1O)C(c1cccs1)N(Cc1ccc([N+](=O)[O-])o1)CC2 (stereo not given),0.737,0.182,0.215,0.979,0.257,0.478,2.32,-0.795,0.839,-2.26 (inactive)
CC(C)CN1C(=O)[C@@]2(c3ccc([N+](=O)[O-])cc3)CC(=O)N(C3CCCCC3)[C@@H]2c2ccc(CO)cc21,-0.75,-1.07,-0.0035,-1.05,-1.29,-0.875,0.766,-0.919,0.428,0.791 (inactive)
Cc1ccc(C2C3C(=O)CC4C(=O)N(c5ccccc5)C(=O)C4C3CN2S(=O)(=O)c2ccc(C)cc2)cc1 (stereo not given),1.16,1.24,-0.177,0.403,0.24,0.294,-0.112,0.0507,0.912,0.732 (inactive)
OCCCC1=CC(C2CC2)N(Cc2cccc(OC(F)(F)F)c2)CC1 (stereo not given),-0.103,-0.208,0.227,-2.53,-0.306,-0.338,0.00271,0.32,-0.0444,0.382 (inactive)
O=C(CS)NCCCCCNC(=O)[C@@H]1C[C@@H]2C(=O)NCC(=O)N2[C@@H]1c1ccc(O)cc1,1.79,0.443,0.393,-0.135,1.18,1.24,-0.977,0.269,-0.855,-1.24 (inactive)
CCCCC(=C=CC[C@@H](O)c1ccc(CO)o1)CCO,1.05,0.0355,-0.347,-0.313,1.14,1.13,0.622,1.08,0.55,-2.51 (inactive)
NC(=O)[C@@H]1[C@H]2C(=O)O[C@H](c3ccccc3)[C@H](c3ccccc3)N2[C@H](c2ccc(O)cc2)[C@@]12C(=O)Nc1ccc(C#CC3=CCCCC3)cc12,1.43,1.18,0.284,0.789,1.02,-0.201,-2.5,0.847,1.03,-0.589 (inactive)
COc1ccc([Si](C)(C)[C@@H]2[C@@H](CC(=O)N3Cc4ccccc4C[C@H]3CO)O[C@]3(C(=O)N(Cc4cccc(N5CCC5=O)c4)c4ccccc43)[C@H]2C)cc1,0.887,1.12,0.366,0.357,1.22,1.01,-0.256,1.02,0.696,-0.106 (inactive)
Cc1ccc(S[C@]2(C(=O)O)CC(=O)N(C(C)C)[C@@H]2c2ccc(CO)cc2)cc1,0.715,-0.386,0.104,-0.307,0.0281,-0.129,-0.233,-0.0075,0.557,0.568 (inactive)
